PubChem BioAssay (EPA / NIEHS)
Several values for one entry are separate records, joined by “and”; a condition that tells them apart may be missing. Equal entries are not always repeated. The source holds several records for some structures; these can differ, active in one and inactive in another. Activity calls are given as the source filed them. How the source made its calls: active means hit-call score of the fitted dose curve at least 0.9, where 1 is the maximum; inactive means score below 0.9.

Read-out: Intercellular Adhesion Molecule 1 (ICAM1), ICAM1 (gene 3383)
Experiment: BSK_BE3C_ICAM1: BioMAP Diversity Plus: BE3C Assay for Intercellular Adhesion Molecule 1 (ICAM1) Biomarker Activity (AID 2284278);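 on outcome: cell-surface ICAM-1 protein level quantified by ELISA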
Conditions: primary human bronchial epithelial cells
How it was run: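 Primary human bronchial epithelial cells were exposed to compound for 24 h, after which cell-surface ICAM-1 was quantified by ELISA. Activity was fitted in the gain-of-signal direction against DMSO as negative control and baseline.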

**Q.** Which results are given for `CCCCCCC(CO)CCCC` (stereo not given)?
**A.** AC50: 20 µM (active); outcome: inactive

**Q.** How did the outcome turn out when `O=C(Nc1ccc2c(O)c(N=Nc3ccc(N=Nc4ccc(S(=O)(=O)O)cc4)cc3)c(S(=O)(=O)O)cc2c1)c1ccccc1` was run?
**A.** inactive

**Q.** With `O=CN1CCOCC1` as the molecule, how does the outcome read?
**A.** inactive

**Q.** `CCOC(=O)C(C#N)=C(c1ccccc1)c1ccccc1` was tested. Which outcome did it give?
**A.** inactive

**Q.** For `CC1(C)CCC[C@]2(C)[C@H]3CCO[C@]3(C)CC[C@@H]12`, which outcome is on record?
**A.** inactive

**Q.** How did the outcome turn out when `C=CC(C)(O)CCC=C(C)C` (stereo not given) was run?
**A.** inactive

**Q.** For `CC(CN=Cc1ccccc1O)N=Cc1ccccc1O` (stereo not given), which outcome is on record?
**A.** inactive

Read-out: Interferon-inducible T-cell alpha chemoattractant (ITAC), CXCL11 (gene 6373)
Experiment: BSK_BE3C_ITAC: BioMAP Diversity Plus: BE3C Assay for Interferon-inducible T-cell alpha chemoattractant (ITAC) Biomarker Activity (AID 2284279)
Conditions: primary human bronchial epithelial cells
How it was run: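 ELISA read-out of I-TAC after 24 h chemical dosing of human lung primary bronchial epithelial cells; gain-of-signal fit vs DMSO baseline. Parallel SRB total-protein staining (0.1% SRB, 10% TCA fixation, 560 nm) assessed cytotoxicity.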

**Q.** For `CCCCCCC(CO)CCCC` (stereo not given), which outcome is on record?
**A.** inactive

**Q.** With `O=C(Nc1ccc2c(O)c(N=Nc3ccc(N=Nc4ccc(S(=O)(=O)O)cc4)cc3)c(S(=O)(=O)O)cc2c1)c1ccccc1` as the molecule, how does the AC50 read?
**A.** 30.4 µM (active) and 20 µM (active)

**Q.** How did the outcome turn out when `O=CN1CCOCC1` was run?
**A.** inactive

**Q.** With `CCOC(=O)C(C#N)=C(c1ccccc1)c1ccccc1` as the molecule, how does the outcome read?
**A.** inactive

**Q.** For `CC1(C)CCC[C@]2(C)[C@H]3CCO[C@]3(C)CC[C@@H]12`, which outcome is on record?
**A.** inactive

**Q.** For `C=CC(C)(O)CCC=C(C)C` (stereo not given), which outcome is on record?
**A.** inactive

**Q.** Which outcome does the source give for `CC(CN=Cc1ccccc1O)N=Cc1ccccc1O` (stereo not given) here?
**A.** inactive
